Consider 94 compounds from PubChem BioAssay AID2221 (Broad Institute, 2009).

Screen size: about 290,000 compounds; about 2,200 (0.76%) were called active. This is one part of a sample in which actives are shown more often than they occur. Values without a mark were called inactive. Cut-off read from the data, not from the text of the source: active = inhibition above about 30%; inconclusive = no clear call, values can overlap the other calls; inactive = below that.

The target of the assay is Protein RecA (Mycobacterium tuberculosis (strain ATCC 25618 / H37Rv)) (UniProt P9WHJ3). The experiment in a line: Mtb RecA intein splicing inhibitors, primary screen, biochemical, fluorescence, HTS (AID 2221).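 Note: 0% = vehicle wells and 100% = reference inhibitor control wells.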 As to conditions: cell-free RecA intein splicing, active compounds read high, concentration not given here.
Chain of Protein RecA (Mycobacterium tuberculosis (strain ATCC 25618 / H37Rv)) (P9WHJ3 whole entry, looked up): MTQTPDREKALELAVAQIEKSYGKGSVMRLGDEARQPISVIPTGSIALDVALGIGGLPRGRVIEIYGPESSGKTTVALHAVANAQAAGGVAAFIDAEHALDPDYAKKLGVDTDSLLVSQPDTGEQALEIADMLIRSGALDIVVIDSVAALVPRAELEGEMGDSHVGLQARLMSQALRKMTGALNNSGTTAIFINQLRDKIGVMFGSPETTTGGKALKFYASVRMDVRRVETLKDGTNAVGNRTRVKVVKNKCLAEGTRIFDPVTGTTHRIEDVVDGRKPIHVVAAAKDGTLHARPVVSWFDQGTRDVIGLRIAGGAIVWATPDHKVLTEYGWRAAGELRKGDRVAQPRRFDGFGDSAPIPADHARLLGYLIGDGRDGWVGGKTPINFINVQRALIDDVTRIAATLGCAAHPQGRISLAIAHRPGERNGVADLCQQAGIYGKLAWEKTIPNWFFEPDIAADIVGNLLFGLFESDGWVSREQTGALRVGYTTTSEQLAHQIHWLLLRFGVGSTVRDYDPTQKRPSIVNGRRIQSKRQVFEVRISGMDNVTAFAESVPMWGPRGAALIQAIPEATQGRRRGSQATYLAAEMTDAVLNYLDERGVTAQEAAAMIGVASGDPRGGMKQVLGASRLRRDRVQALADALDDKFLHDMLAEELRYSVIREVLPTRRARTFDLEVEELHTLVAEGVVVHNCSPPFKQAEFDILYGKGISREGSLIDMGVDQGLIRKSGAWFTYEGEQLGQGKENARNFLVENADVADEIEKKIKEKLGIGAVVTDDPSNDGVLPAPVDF
Turning to `CCN1C(=O)[C@@H]2[C@@H](c3ccc(-c4ccccc4)cc3)N3CCCC[C@@]3(C(=O)OC)[C@@H]2C1=O`, the inhibition (commonly the change of the read-out against control, counted positive when it falls) is 2.14%.
Under `CC(Oc1cc2oc(=O)c3c(c2cc1Cl)CCCC3)C(=O)NCc1ccncc1` (centres undefined) stands 0.148%; under `CC1CN(C(=O)CCC(=O)NCCCN2CCC(Cc3ccccc3)CC2)c2cc(Cl)ccc2O1` (centres undefined), 4.67%; under `CCN1CCC2(CC1)N=C(c1ccc(F)cc1)C(=S)N2C(=O)c1ccc(C)cc1`, 1.27%.
Under `NC(=O)CC[C@@H]1NC(=O)[C@H](CO)NC(=O)c2cc([N+](=O)[O-])cc(I)c2NCC[C@@H](C(N)=O)NC1=O` stands 30.3% (active).
Under `Cc1ccc(CN2CCN(c3ncccn3)CC2)c(C)c1` stands 0.612%; under `CCOC(=O)Nc1sc(C(=O)N(C)C)c(C)c1C(=O)OCC`, 1.54%.
With `CN(c1ccccc1)c1ccc([N+](=O)[O-])c2nonc12`, the inhibition is 63.5% (active).
For the compound `COc1ccc(C(=O)NNC(=S)NC(=O)c2ccccc2)cc1`, the inhibition is 7.5%.
Under `CCOC(=O)c1c(-c2ccc(C)cc2)csc1/N=C(\C)C1=C(O)c2ccccc2C1=O` stands -0.167%; under `COc1ccc(C2C(C#N)=C(N)Oc3cc(N)ccc32)cc1OC` (centres undefined), -13.5%; under `COc1cc(/C=C2/C(=O)NN(c3cccc(Cl)c3)C2=O)cc(Br)c1O`, 9.85%.
Under `CCOC(=O)C1=C(c2ccc(OC)cc2)C(=O)c2ccccc2C1=O` stands 83.5% (active); under `COc1ccccc1C(=O)NNC(=O)CCN1C(=O)/C(=C\c2ccccc2)SC1=S`, 1.3%; under `Cc1nn(-c2ccccc2)c(C)c1NC(=O)COC(=O)c1cc(Cl)ccc1O`, 0.496%.
Under `COCCNC(=O)COc1ccc(N(C)S(=O)(=O)c2ccc3ccccc3c2)cc1` stands 2.67%; under `Cc1nn(-c2ccccc2)c2c1C(c1ccc(F)cc1)C(C#N)=C(N)O2` (centres undefined), 43.3% (active).
On to `CCOC(=O)C1=C(CC)OC(N)=C(C#N)C1c1ccc(F)cc1F` (centres undefined), for which the inhibition is -3.52%.
In the case of `NCCCC[C@@H]1NC(=O)[C@H](CCC(=O)O)NC(=O)c2cc([N+](=O)[O-])cc(I)c2NCC[C@@H](C(N)=O)NC1=O`, the inhibition is 0.579%.
Under `COc1ccccc1NC(=O)/C=C/C(=O)O` stands -1.49%; under `CC(=O)N1CCN(C(=O)C2(NC(=O)Nc3ccc(C)cc3)CCCCC2)CC1`, -0.697%; under `CN(C)S(=O)(=O)c1ccc2oc(SCC(=O)Nc3ccccc3F)nc2c1`, -2.69%.
Under `CC(=O)N1CC(=O)N(CC(=O)Nc2ccc(Br)cc2)C1=S` stands -3.4%; under `C[n+]1ccc(C(=O)NCc2ccccc2)cc1`, 1.21%.
Under `O=C(O)CSc1c2c(nc3cc(C(=O)Nc4cccc(C(F)(F)F)c4)ccc13)CCCC2` stands 45.1% (active); under `Cc1nn(C)cc1/C=C1\CCC/C(=C\c2cn(C)nc2C)C1=O`, 1.91%; under `COc1ccc(Nc2ncnc3ccc(Br)cc23)c(OC)c1`, -1.95%.
Take `N#CCc1c(C#N)c(N)nc(N2CCCC2)c1C#N`: the inhibition is 0.638%.
Under `COc1ccc(C2/C(=C(/O)c3ccccc3)C(=O)C(=O)N2C)c(OC)c1` (centres undefined) stands 1.48%; under `C=CCOc1ccc(/C=C2/C(=O)ON=C2C)cc1OCC`, 0.545%.
Under `COc1ccc(C2C(C#N)=C(N)Oc3n[nH]c(C)c32)cc1CN1CCN(c2ccc(F)cc2)CC1` (centres undefined) stands 49.8% (active); under `COc1ccc(C(=O)NC2CC(C)(C)NC(C)(C)C2)cc1OC`, 0.554%; under `CCOc1c(OC)cc(C2C(C#N)=C(N)Oc3n[nH]c(-c4ccncc4)c32)cc1OC` (centres undefined), 23.1%.
Under `CC1=NN(Cc2ccccc2)C(=O)/C1=C/c1ccc(N(C)C)cc1` stands 42.9% (active); under `Cc1cc(C)c(C)c(S(=O)(=O)N[C@@H](C)C(=O)OC(C)C(=O)NC(N)=O)c1C` (some centres undefined), -2.04%; under `Cc1ccc(-n2nc3c(=O)n(C(C)C(=O)NCc4ccc5c(c4)OCO5)nc(C)c3c2C)cc1` (centres undefined), 3.2%.
`CCOC(=O)CN1C(=O)C(=O)c2cc(C)ccc21`: the inhibition is 1.57%.
Under `COc1cc(C(F)(F)F)nc2c(Br)c(C(C)(C)C)nn12` stands 0.549%.
`O=C(CCC(=O)N/N=C/c1ccc(Br)o1)N/N=C/c1ccc(Br)o1`: the inhibition is -0.217%.
Under `O=C(CCCN1C(=O)/C(=C/c2ccccc2)SC1=S)Nc1ccc(O)cc1` stands 45.1% (active); under `CCOC(=O)c1ccccc1C(=O)N1CCOCCOCCOCC1`, 0.452%; under `O=S(=O)(Nc1ccccn1)c1ccc(Oc2ccccc2)cc1`, -0.988%.
Under `Cc1[nH]c(C)c(S(=O)(=O)N2CCN(c3cccc(C(F)(F)F)c3)CC2)c1C(=O)N1CCCC1` stands 0.869%; under `O=C(N/N=C\c1cc(Br)c(Br)o1)C1COc2ccccc2O1` (centres undefined), 0.81%.
Regarding `N#Cc1nc(N)nc(N(c2ccccc2)c2ccccc2)n1`, the inhibition was 37.4% (active).
Under `CCN(C(=O)CSc1nnnn1-c1ccccc1OC)C1CCS(=O)(=O)C1` (centres undefined) stands -4.51%; under `Cc1cc(C(=O)CCl)c(C)n1CC1COc2ccccc2O1` (centres undefined), 40.6% (active).
Turning to `C=CCn1c(SCC(=O)NCC2CCCO2)nc2sc(C)c(C)c2c1=O` (centres undefined), the inhibition is 0.158%.
Under `O=c1[nH]n2c(-c3ccccc3)nc(O)c2c2ccccc12` stands -1.37%; under `CCN(CC)CC(=O)Nc1sc2c(c1C(=O)c1ccccc1C)CCC2`, 11.9%.
Under `COc1ccc(-c2nnc(SC(=O)N3c4ccccc4Sc4ccccc43)o2)cc1` stands 46.6% (active); under `Cc1cccc(OC(C)C(=O)N2CCc3ccccc3C2)c1` (centres undefined), 0.662%; under `Cc1cc(C=O)c(C)n1-c1ccc(NC2CCCCC2)c([N+](=O)[O-])c1`, 15.3%.
On to `COc1ccc(NC(=O)c2cc(-c3cc(OC)c(OC)c(OC)c3)nc3ccccc23)c(OC)c1`, for which the inhibition is 10.4%.
Under `Cc1csc(CN(C)C(=O)CC2C(=O)NCCN2CC(C)(C)C)n1` (centres undefined) stands -5.7%.
With `CC(=O)n1c(C=Nc2ccccc2)c(O)c2ccccc21`, the inhibition was -25.1%.
Under `Cc1noc(C)c1C(=O)N1CCOCC1` stands 1.19%; under `COc1ccccc1/C=C/C(=O)NC(=S)N1CCOCC1`, 1.89%.
Under `O=C1CC(c2ccccc2)=NN1c1ccc([N+](=O)[O-])cc1` stands 54.9% (active); under `CC(C)[C@H](NC(=O)OCc1ccccc1)C(=O)OCc1ccccc1`, 7.54%; under `CC(OC(=O)CNC(=O)c1cccc(F)c1)C(=O)NC1CCCCC1C` (centres undefined), -0.912%.
Regarding `CC(NC(=O)c1ccco1)c1ccc2c(c1)OCO2` (centres undefined), the inhibition is -3.46%.
Under `COc1c(O)ccc2c1CN1CCc3cc4c(cc3C1C2)OCO4` (centres undefined) stands 68.5% (active).
Under `CC(=O)c1c(C)c[nH]c1C` stands 0.735%; under `CCOC(=O)/C(=N\Nc1ccccc1[N+](=O)[O-])c1csc(Nc2ccccc2)n1`, -3.85%; under `COc1cccc(/C=N/Nc2ncc(C(F)(F)F)cc2Cl)c1O`, -2.37%.
Under `CC(CNc1ccc([N+](=O)[O-])c2cccnc12)Nc1c([N+](=O)[O-])cc(C(F)(F)F)cc1[N+](=O)[O-]` (centres undefined) stands 1.36%; under `Cc1ccc(F)cc1NC(=O)Cc1nn(C)c(=O)c2ccccc12`, -33.8%; under `CCCc1[nH]nc2c1C(c1ccc(Br)s1)C(C#N)=C(N)O2` (centres undefined), 56% (active).
With `CCC(c1nnnn1Cc1ccccc1)N(Cc1cc2cc(OC)ccc2[nH]c1=O)CC1CCCO1` (centres undefined), the inhibition is -10.9%.
Under `CCN(CC)C(=O)CN(c1cccc([N+](=O)[O-])c1)S(=O)(=O)c1ccccc1` stands 0.016%; under `COc1ccc2sc(N(CCCN(C)C)C(=O)c3ccc(S(=O)(=O)N(C)C4CCCCC4)cc3)nc2c1`, 2.28%.
As for `Cn1c2ccccc2n2c(=O)c(=O)n(CC(=O)c3ccc(F)cc3)nc12`, the inhibition is -7.28%.
Under `C[C@H](C(=O)CC(=O)OC(C)(C)C)[C@H](O)c1ccc(C(F)(F)F)cc1` stands 0.927%; under `CC(C)OC(=O)CN1C(=O)C(=O)c2ccccc21`, 40% (active).
Under `Cc1cc(=O)n2nc(N3CCC(C(=O)Nc4c(F)c(F)c(F)c(F)c4F)CC3)sc2n1` stands 0.056%; under `O=C(Cc1ccccc1)Nc1ccc(C(=O)Nc2ccccc2C(=O)O)cc1`, 0.81%.
Under `C=CS(=O)c1sc(Cl)c(N2CCOCC2)c1[N+](=O)[O-]` (centres undefined) stands 33.8% (active).
Consider `O=C(Nc1n[nH]c(C(F)(F)F)n1)c1cccs1`, for which the inhibition is 51.9% (active).
Under `CCSc1nnc(NC(=O)c2ccc(C)cc2)s1` stands 2.42%; under `NNC(=O)C1CC(O)CN1S(=O)(=O)c1ccc(Cl)cc1` (centres undefined), 0.0391%.
Consider `CC(=O)N(Cc1cc(=O)[nH]c2ccccc12)c1ccc(C)cc1C`, for which the inhibition is 2.74%.
Under `Cn1cnc2c1c(=O)n(Cc1ccccc1C#N)c(=O)n2C` stands -5.24%.
With `CC(C)c1ccc(N(C(=O)c2ccco2)C(C(=O)NC2CCCC2)c2cccnc2)cc1` (centres undefined), the inhibition is 2.58%.
Under `COC(=O)c1nc(NC(=O)c2ccc(Cl)cc2)n[nH]1` stands -2.52%; under `COC(=O)C1=C(C)OC(N)=C(C#N)C1c1cc(OC)ccc1OC` (centres undefined), -1.82%.
Under `O=C(CN1CCCC1)Nc1sc2c(c1C(=O)Nc1ccccc1)CCCC2` stands -1.42%.
Under `COc1ccc(N2CCN(C(=O)COc3ccc4c(C)cc(=O)oc4c3)CC2)cc1` stands -4.41%; under `O=C(NCCCn1ccnc1)c1cc2c(s1)CCCC2`, 1.03%; under `ClC1(Cl)CC1CSc1ncn[nH]1` (centres undefined), -0.379%.
With `CCSc1ncc(Cl)c(C(=O)Nc2cc(C)ccc2C)n1`, the inhibition is -2.65%.
Under `CCN1CCN(c2ccc(NC(=O)c3cnccn3)cc2)CC1` stands -0.413%.
Under `COc1ccccc1-n1nnnc1S(=O)(=O)Cc1ccc(Cl)cc1` stands 81.5% (active); under `CC1=NNC(=O)C1CCC(=O)N/N=C\c1ccc(Cl)c(Cl)c1` (centres undefined), 0.906%.
